The whole screen tested about 1,000 compounds, of which about 550 (55%) were called active. The set was probably picked from earlier hits. These entries were drawn from the full list. A number with no mark means an inactive call. No stated cut-off is given here; in the data, active means inhibition above about 50%; inactive means the rest.
Assay: yeast-expressed human NALP3 blockade, retest – luminescence, single concentration, confirmation (AID 488794)
Conditions: yeast expressing human NALP3, luminescence read-out; at 10 µM; active compounds read high

Compound	inhibition
C[C@@H]1C[C@@H]2O[C@H]2/C=C\C=C\C(=O)Cc2c(Cl)c(O)cc(O)c2C(=O)O1	66.2% (active)
CCSc1nc2sc3c(c2c(=O)n1-c1ccc(C)cc1)CCN(C)C3	44.3%
Cc1c(C(=O)N2CCCc3ccccc32)oc2ccccc12	47.9%
O=C(Nc1ccc(Oc2ccccc2)cc1)c1ccco1	35.9%
CCCN(CC1CC1)C(=S)NC(=O)c1ccccc1Br	38.8%
CC(C)C(=O)N1CCN(CCN=CC2=C(O)CC(c3ccco3)CC2=O)CC1 (stereo unspecified)	62.1% (active)
Oc1c(Cl)cc(Cl)c(Cl)c1Cc1c(O)c(Cl)cc(Cl)c1Cl	98.5% (active)
O=C1CSC(=S)N1c1ccc(O)cc1	59.4% (active)
COc1ccccc1OCc1nc2ccccc2s1	43.2%
O=[N+]([O-])c1c(NCCO)cc(Sc2nc3ccccc3s2)c2nonc12	48%
Cc1cc(C)c(/C=C2\C(=O)Nc3ccccc32)[nH]1	36.6%
O=C(CSc1ccc(-c2ccc(-n3cccn3)cc2)nn1)Nc1ccc([N+](=O)[O-])cc1	18.1%
O=C(Nc1ccc2oc(-c3ccccc3F)nc2c1)c1ccco1	71.3% (active)
O=[N+]([O-])c1cccc(/C=N/Nc2ncc(Br)cn2)c1	33.4%
COc1ccccc1C(=O)Nc1ccc(NC(=O)c2ccco2)c(C)c1	32.3%
Nc1c(-c2cccc(Cl)c2)cnn1-c1cccc([N+](=O)[O-])c1	52.1% (active)
CC(=O)[C@@]12O[C@@H]1C[C@H]1[C@@H]3CC[C@H]4C[C@@H](O)CC[C@]4(C)[C@H]3CC[C@@]12C	38.2%
CCN(CC)c1ccc(/C=N/Nc2nc(C)cc(C)n2)c(O)c1	63% (active)
Fc1ccccc1-c1cc2cc3c(cc2cn1)OCO3	39%
O=C(CC(O)(C(F)(F)F)C(F)(F)F)Nc1ccc(Cl)c(Cl)c1	99.8% (active)
CCOC(=O)c1c(C)[nH]c(C(=O)COc2ccc3c(c2)OCO3)c1C	54.5% (active)

From PubChem BioAssay AID488794 (Sanford-Burnham Center for Chemical Genomics, 2010)
